Reference: PubChem BioAssay (Tox21)
Several values for one entry are separate records, joined by “and”; a condition that tells them apart may be missing. Equal entries are not always repeated. Results filed as inconclusive are left out. The source holds several records for some structures; these can differ, active in one and inactive in another. Activity calls are given as the source filed them. Unless noted, calls come from the whole dose curve; as a rule, active = well fitted curve in the direction sought with a large enough effect in the repeat runs; inconclusive = weak or mixed curves; inactive = no such curve, though single readings can be large; an effect the other way counts as inactive or inconclusive.

Legend:
[1] = qHTS assay to identify small molecule agonists of the peroxisome proliferator-activated receptor delta (PPARd) signaling pathway - cell viability counter screen (AID 743211); settings: PPARd-bla HEK293H viability, CellTiter-Glo luminescence, 17 h; series mostly up to 62.6 µM; note: nearly all actives have a fitted effect of over 55% in size; note: potency is the fitted concentration of half-maximal effect
Outline: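 qHTS cell viability: PPARd-bla HEK293H; 17 h cpd, 37C; CellTiter-Glo, luminescence at 30 min RT.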

[2] = target: Peroxisome proliferator-activated receptor delta (Homo sapiens) (UniProt Q03181); test: qHTS assay to identify small molecule agonists of the peroxisome proliferator-activated receptor delta (PPARd) signaling pathway (AID 743212; calls by dose curve); settings: HEK293H PPARd-UAS-bla, beta-lactamase FRET ratio, 17 h; series mostly up to 62.6 µM
Sequence of Peroxisome proliferator-activated receptor delta (Homo sapiens) (Q03181 whole entry, looked up): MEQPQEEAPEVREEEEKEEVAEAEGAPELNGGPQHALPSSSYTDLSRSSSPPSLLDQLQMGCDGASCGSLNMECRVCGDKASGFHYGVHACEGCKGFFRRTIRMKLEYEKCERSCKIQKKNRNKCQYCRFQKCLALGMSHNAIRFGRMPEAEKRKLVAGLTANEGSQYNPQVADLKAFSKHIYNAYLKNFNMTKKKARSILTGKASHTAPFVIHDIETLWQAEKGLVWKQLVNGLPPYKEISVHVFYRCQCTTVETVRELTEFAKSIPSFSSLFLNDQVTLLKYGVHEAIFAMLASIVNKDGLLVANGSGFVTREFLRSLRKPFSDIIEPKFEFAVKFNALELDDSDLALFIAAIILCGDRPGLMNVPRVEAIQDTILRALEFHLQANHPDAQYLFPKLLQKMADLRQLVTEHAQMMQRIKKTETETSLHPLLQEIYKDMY
Outline: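 GeneBLAzer PPARd UAS-bla HEK293H cells (beta-lactamase reporter under UAS control), plated and rested 5 h at 37 C, then exposed to compounds in DMSO at 37 C; LiveBLAzer B/G FRET substrate added, 2 h room temperature, fluorescence read.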

[3] = qHTS assay to identify small molecule antagonists of the peroxisome proliferator-activated receptor delta (PPARd) signaling pathway - cell viability counter screen (AID 743213); settings: PPARd-bla HEK293H viability, CellTiter-Glo luminescence, 17 h; series mostly up to 62 µM; note: nearly all actives have a fitted effect of over 50% in size; note: potency is the fitted concentration of half-maximal effect
Outline: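 Agonist-stimulated (L165041, 300 nM final) HEK293H PPARd UAS-bla cells are exposed to compounds for 17 h at 37 C, and ATP-based luminescence (CellTiter-Glo) from the same wells reports cytotoxicity.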

[4] = target: Peroxisome proliferator-activated receptor delta (Homo sapiens) (UniProt Q03181); test: qHTS assay to identify small molecule antagonists of the peroxisome proliferator-activated receptor delta (PPARd) signaling pathway (AID 743215; active = well fitted inhibition curve with a large enough effect in the signal ratio in the repeat runs, not every such curve was filed as active; the % refers to the signal ratio; note: potency is the fitted concentration of half-maximal effect); settings: HEK293H PPARd-UAS-bla, beta-lactamase FRET ratio, antagonist, 17 h; series mostly up to 62 µM
Outline: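 HEK293H UAS-bla, PPARd; agonist L165041 300 nM final with cpd in DMSO; 37 C 17 h; FRET substrate, RT 2 h; fluorescence intensity.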

[5] = target: Bile acid receptor (Homo sapiens) (UniProt Q96RI1); test: qHTS assay to identify small molecule antagonists of the farnesoid-X-receptor (FXR) signaling pathway (AID 743217; active = well fitted inhibition curve with a large enough effect in the signal ratio in the repeat runs, not every such curve was filed as active; the % refers to the signal ratio); settings: HEK293T FXR-UAS-bla, beta-lactamase ratio, CDCA-stimulated, 16 h; series mostly up to 62.6 µM
Sequence of Bile acid receptor (Homo sapiens) (Q96RI1 whole entry, looked up): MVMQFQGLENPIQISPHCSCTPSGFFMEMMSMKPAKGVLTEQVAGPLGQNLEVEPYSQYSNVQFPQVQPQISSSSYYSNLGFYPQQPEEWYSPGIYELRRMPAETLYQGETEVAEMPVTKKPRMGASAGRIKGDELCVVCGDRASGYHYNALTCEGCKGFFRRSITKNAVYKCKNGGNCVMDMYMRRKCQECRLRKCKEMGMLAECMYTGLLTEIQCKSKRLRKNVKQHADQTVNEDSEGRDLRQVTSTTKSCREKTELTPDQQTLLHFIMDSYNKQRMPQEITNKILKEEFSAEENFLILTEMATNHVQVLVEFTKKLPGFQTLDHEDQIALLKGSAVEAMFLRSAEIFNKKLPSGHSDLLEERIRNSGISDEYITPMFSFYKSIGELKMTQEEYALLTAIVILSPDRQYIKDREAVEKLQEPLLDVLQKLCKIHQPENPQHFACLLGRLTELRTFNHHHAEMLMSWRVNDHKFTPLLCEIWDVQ
Outline: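 GeneBLAzer FXR-UAS-bla HEK 293T, CDCA-stimulated (50 uM final). Compound treatment 16 h, 37 °C. Detection: beta-lactamase cleavage of B/G FRET substrate, fluorescence.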

[6] = qHTS assay to identify small molecule agonists of the farnesoid-X-receptor (FXR) signaling pathway - cell viability counter screen (AID 743218); settings: FXR-bla HEK293T viability, CellTiter-Glo luminescence, 16 h; series mostly up to 62.6 µM; note: nearly all actives have a fitted effect of over 45% in size; note: potency is the fitted concentration of half-maximal effect
Outline: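 Parallel cytotoxicity test: compound-treated (16 h, 37 C) HEK 293T FXR-bla reporter cells were lysed with CellTiter-Glo and luminescence recorded.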

[7] = target: Bile acid receptor (Homo sapiens) (UniProt Q96RI1); test: qHTS assay to identify small molecule agonists of the farnesoid-X-receptor (FXR) signaling pathway (AID 743220; active = well fitted activation curve with a large enough effect in the signal ratio in the repeat runs, not every such curve was filed as active; the % refers to the signal ratio); settings: HEK293T FXR-UAS-bla, beta-lactamase FRET ratio, 16 h; series mostly up to 62.6 µM
Outline: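 Beta-lactamase reporter under UAS control in GeneBLAzer FXR HEK 293T cells (5000/well) measured with LiveBLAzer FRET substrate after 2 h at room temperature. Compound exposure lasted 16 h at 37C.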

[8] = qHTS assay to identify small molecule antagonists of the farnesoid-X-receptor (FXR) signaling pathway - cell viability counter screen (AID 743221; active = well fitted cell-killing curve with a large enough effect in the repeat runs, not every such curve was filed as active; note: nearly all actives have a fitted effect of over 50% in size); settings: FXR-bla HEK293T viability, CellTiter-Glo luminescence, 16 h; series mostly up to 62.6 µM
Outline: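 After a 5 h settling period, FXR-bla HEK 293T cells receive compound and chenodeoxycholic acid (50 uM final) and incubate 16 h at 37 C; CellTiter-Glo luminescence, read after 30 min at room temperature, reports cell viability.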

[9] = target: Vitamin D3 receptor (Homo sapiens) (UniProt P11473); test: qHTS assay to identify small molecule agonists of the vitamin D receptor (VDR) signaling pathway (AID 743222; calls by dose curve); settings: HEK293T VDR-UAS-bla, beta-lactamase FRET ratio, 16 h; series mostly up to 63.5 µM
Sequence of Vitamin D3 receptor (Homo sapiens) (P11473 whole entry, looked up): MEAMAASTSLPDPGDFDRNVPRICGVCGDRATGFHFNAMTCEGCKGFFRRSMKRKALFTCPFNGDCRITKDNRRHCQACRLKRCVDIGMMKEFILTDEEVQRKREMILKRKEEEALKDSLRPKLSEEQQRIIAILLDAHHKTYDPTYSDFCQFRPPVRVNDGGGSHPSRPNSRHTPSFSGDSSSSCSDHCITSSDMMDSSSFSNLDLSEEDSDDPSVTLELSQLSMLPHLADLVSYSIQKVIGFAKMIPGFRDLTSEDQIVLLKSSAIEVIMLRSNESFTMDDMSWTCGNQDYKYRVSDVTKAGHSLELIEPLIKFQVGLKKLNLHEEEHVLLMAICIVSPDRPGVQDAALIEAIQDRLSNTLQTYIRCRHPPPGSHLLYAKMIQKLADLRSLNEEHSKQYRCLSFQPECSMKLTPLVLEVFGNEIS
Outline: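 In VDR-bla cells, compound-induced beta-lactamase expression is quantified by FRET substrate fluorescence. Treatment lasts 16 h at 37C; substrate develops 2 h at room temperature.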

[10] = target: Vitamin D3 receptor (Homo sapiens) (UniProt P11473); test: qHTS assay to identify small molecule antagonists of the vitamin D receptor (VDR) signaling pathway (AID 743223; active = well fitted inhibition curve with a large enough effect in the signal ratio in the repeat runs, not every such curve was filed as active; the % refers to the signal ratio); settings: VDR-UAS-bla HEK293T, beta-lactamase FRET ratio, 16 h; series mostly up to 61 µM
Outline: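 Reporter line VDR-bla; stimulus 1alpha,25-(OH)2 vitamin D3, 3 nM final; compound co-addition, 16 h 37C/5% CO2; LiveBLAzer B/G substrate 2 h RT; fluorescence intensity.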

Measured: Potency

CON(C)C(=O)Nc1ccc(Cl)cc1
inactive: all assays above

CCCCC(CC)COC(=O)c1c(Br)c(Br)c(Br)c(Br)c1C(=O)OCC(CC)CCCC (stereo not given)
not listed: [7] | [8]
inactive: all other assays above

Cc1ccc(N)c(C)c1
inactive: all assays above

COC1=CC(=O)O[C@@H](/C=C/c2ccc3c(c2)OCO3)C1
inactive: [1] | [2] | [3] | [4] | [6] | [8]

SCc1ccccc1
inactive: all assays above

C[N+]1(CCF)[C@@H]2CC[C@H]1CC(OC(=O)C(O)(c1ccccc1)c1ccccc1)C2 (stereo not given in full)
inactive: all assays above

COC1CC(=C(c2cccs2)c2cccs2)C[N+](C)(C)C1 (stereo not given)
not listed: [9]
inactive: all other assays above

C[C@H]1[C@@H]2Cc3ccc(O)cc3[C@@]1(C)CCN2C
not listed: [7] | [9] | [10]
inactive: all other assays above

CC(C)CCON=O
not listed: [5] | [7] | [10]
inactive: all other assays above

NC(=S)c1c(Cl)cccc1Cl
inactive: [1] | [2] | [3] | [4] | [6] | [8]

C[C@H]1O[C@H](OC2[C@@H](O)[C@@H](O)C(O)[C@H](O)[C@H]2O)[C@@H](N)C[C@@H]1N=C(N)C(=O)O (stereo not given in full)
inactive: [1] | [2] | [3] | [4] | [6]

CC(Oc1cccc(Cl)c1)C(=O)O (stereo not given)
not listed: [6] | [8]
inactive: all other assays above

CCOC(=O)c1cncn1C(C)c1ccccc1 (stereo not given)
inactive: [1] | [2] | [3] | [4] | [6] | [8]

CC1(C)CC(=O)CC(C)(C)N1[O]
not listed: [7]
inactive: all other assays above

Cc1ccc2c(C)cccc2c1
not listed: [5] | [7] | [10]
inactive: all other assays above

CN1C(=O)CN=C(c2ccccc2)c2cc([N+](=O)[O-])ccc21
inactive: [1] | [2] | [3] | [4] | [6] | [8]

CCCC[N+]1(C)[C@@H]2CC(OC(=O)[C@H](CO)c3ccccc3)C[C@H]1[C@@H]1O[C@@H]12 (stereo not given in full)
inactive: [1] | [2] | [3] | [4] | [5] | [6]

O=C1NC(=O)C(=O)C(=O)N1
not listed: [8] | [9]
inactive: all other assays above

Cc1nc(N(C)C)nc(OC(=O)N(C)C)c1C
not listed: [7] | [8]
inactive: all other assays above

CC(C)[C@@H](C(=O)O[C@@H](C#N)c1cccc(Oc2ccccc2)c1)c1ccc(Cl)cc1
inactive: [1] | [2] | [3] | [4] | [6]

C[N+](C)(C)CC1CO1 (stereo not given)
inactive: [1] | [2] | [3] | [4] | [6] | [8]

O=[N+]([O-])O[C@H]1CO[C@H]2[C@@H]1OC[C@H]2O[N+](=O)[O-]
not listed: [7]
inactive: all other assays above

CC(=O)OC(c1ccccc1)C(Cl)(Cl)Cl (stereo not given)
not listed: [7] | [8] | [10]
inactive: all other assays above

CCOP(=S)(OCC)SCSc1cc(Cl)ccc1Cl
not listed: [5] | [7] | [10]
inactive: all other assays above

O=C(O)c1cc(Cl)ccc1Cl
not listed: [7]
inactive: all other assays above

CCCC1CCCCN1 (stereo not given)
inactive: [1] | [2] | [3] | [4] | [6] | [8]

CCC1CCC(=O)O1 (stereo not given)
not listed: [5] | [7] | [10]
inactive: all other assays above

c1ccc2sc(SNC3CCCCC3)nc2c1
not listed: [7]
inactive: all other assays above

CCCN(CCC)C(=O)Cc1c(-c2ccc(Cl)cc2)nc2ccc(Cl)cn12
inactive: [1] | [2] | [3] | [4] | [6] | [8]

Cc1nnc(-c2ccccc2)c(=O)n1N
not listed: [7] | [8] | [10]
inactive: all other assays above

CN(C)c1ccc(N=O)cc1
inactive and 49 µM (active): [6]
active: [1] 43.6 µM | [3] 43.6 µM | [4] 21.9 µM
not listed: [9]
inactive: all other assays above

CCOP(=O)(O)C(N)=O
inactive: all assays above

CCC[N+](CCC)(CCC)CCC
inactive: [1] | [2] | [3] | [4] | [6]

CC(O)CN1CCN(CC(=O)[O-])CCN(CC(=O)[O-])CCN(CC(=O)[O-])CC1.[Gd+3] (stereo not given)
not listed: [9]
inactive: all other assays above

OCCSSCCO
not listed: [7] | [10]
inactive: all other assays above

O=C(O)c1cc(I)cc(I)c1I
not listed: [10]
inactive: all other assays above

COc1ccc2c(c1OC)C(=O)O[C@H]2[C@@H]1c2cc3c(cc2CCN1C)OCO3
inactive: [1] | [2] | [3] | [4] | [6] | [8]

C#CC(O)(C=CCl)CC (stereo not given)
inactive: all assays above

CN(C)C(=O)Nc1cccc(OC(=O)NC(C)(C)C)c1
inactive: [1] | [2] | [3] | [4] | [6] | [8]

CC[N+]1(CCOC(=O)C(O)(c2ccccc2)c2ccccc2)CCCCC1
not listed: [3] | [7] | [9]
inactive: all other assays above

CCCN(CCC)c1c([N+](=O)[O-])cc(C(C)C)cc1[N+](=O)[O-]
not listed: [5] | [7]
inactive: all other assays above

CC(C)C1(C)N=C(c2ncccc2C(=O)O)NC1=O (stereo not given)
not listed: [3] | [9]
inactive: all other assays above

O=C(O)C(O)C(O)C(=O)O (stereo not given)
inactive: [1] | [2] | [3] | [5] | [6] | [8]

Nc1cc(Cl)cc(C(=O)O)c1Cl
not listed: [5] | [7] | [9]
inactive: all other assays above

O=C=NC1CCCCC1
not listed: [3] | [6] | [7]
inactive: all other assays above

CC(C)(C#N)C(C)(C)C#N
not listed: [3] | [9] | [10]
inactive: all other assays above

C=CC(=O)OCC
inactive: [1] | [2] | [4] | [5] | [6]

OCC1CO1 (stereo not given)
not listed: [3] | [7] | [8]
inactive: all other assays above

O=C(CCl)CCl
inactive and 54.9 µM (active): [1] | [6]
not listed: [5] | [7]
inactive: all other assays above

CC(C)(C)CC(C)(C)c1ccc(O)cc1
inactive: [2] | [4] | [7]
54.8 µM (active) and inactive: [6]
active: [1] 34.7 µM

CCCC[N+](CCCC)(CCCC)CCCC
inactive: [1] | [2] | [3] | [8] | [9]

CCSCc1ccccc1OC(=O)NC
not listed: [3]
inactive: all other assays above

COc1ccc(C(=O)c2c(C)n(CCN3CCOCC3)c3ccccc23)cc1
inactive: [1] | [2] | [3] | [4] | [8]

NCCc1cc(O)c(O)cc1O
not listed: [5] | [7] | [9]
inactive: all other assays above

CC(C)c1ccc(NC(=O)N(C)C)cc1
not listed: [5] | [7]
inactive: all other assays above
